Shown are actives, neighbours in structure and some others; about 7.6% of the full set was active somewhere.
KCNH2 WT inh = inhibitors of human wildtype KCNH2 potassium channel; Q12809; activity change, % at 1.84 µM; U2OS, BacMam KCNH2, thallium flux FluxOr; hits give low values; actives 0.37% (n = 340,000);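 active means maximum activity change below -70%; inconclusive means maximum activity change between -70% and -50%; inactive means maximum activity change above -50%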; further: on the % scale 0 is the no-effect control and ±100 the full control effect
Target sequence (Q12809 whole entry, looked up): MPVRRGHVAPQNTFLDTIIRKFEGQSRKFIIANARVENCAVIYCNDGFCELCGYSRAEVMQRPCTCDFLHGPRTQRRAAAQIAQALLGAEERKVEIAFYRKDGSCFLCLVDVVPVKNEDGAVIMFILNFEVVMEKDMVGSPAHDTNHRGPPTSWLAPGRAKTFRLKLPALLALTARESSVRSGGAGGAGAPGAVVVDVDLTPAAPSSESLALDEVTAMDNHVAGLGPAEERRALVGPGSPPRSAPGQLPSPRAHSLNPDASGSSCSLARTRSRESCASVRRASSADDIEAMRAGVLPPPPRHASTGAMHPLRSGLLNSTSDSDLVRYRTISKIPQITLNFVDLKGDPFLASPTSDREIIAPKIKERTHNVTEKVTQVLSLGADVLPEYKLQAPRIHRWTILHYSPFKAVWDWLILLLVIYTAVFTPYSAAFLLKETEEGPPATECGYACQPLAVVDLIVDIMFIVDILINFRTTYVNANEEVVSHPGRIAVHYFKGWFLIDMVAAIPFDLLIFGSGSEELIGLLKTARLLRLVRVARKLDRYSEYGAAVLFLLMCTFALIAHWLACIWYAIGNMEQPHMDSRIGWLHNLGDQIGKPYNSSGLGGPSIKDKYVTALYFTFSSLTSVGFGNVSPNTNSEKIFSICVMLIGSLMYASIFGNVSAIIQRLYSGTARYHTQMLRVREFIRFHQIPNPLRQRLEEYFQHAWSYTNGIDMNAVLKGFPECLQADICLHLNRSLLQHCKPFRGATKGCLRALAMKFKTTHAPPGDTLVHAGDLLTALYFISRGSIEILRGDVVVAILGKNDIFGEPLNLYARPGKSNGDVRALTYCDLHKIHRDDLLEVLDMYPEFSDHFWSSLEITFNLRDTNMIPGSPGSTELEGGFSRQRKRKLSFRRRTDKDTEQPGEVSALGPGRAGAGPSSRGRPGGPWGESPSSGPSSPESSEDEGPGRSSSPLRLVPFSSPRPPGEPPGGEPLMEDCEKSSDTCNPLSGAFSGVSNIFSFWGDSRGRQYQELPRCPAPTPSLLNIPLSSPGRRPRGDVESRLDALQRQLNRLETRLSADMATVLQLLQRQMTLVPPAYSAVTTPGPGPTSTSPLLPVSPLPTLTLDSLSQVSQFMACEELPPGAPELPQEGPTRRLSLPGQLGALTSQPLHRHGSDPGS
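U2OS cells transduced with wild-type KCNH2 virus are loaded with FluxOr dye for 45 min, and thallium flux is measured in kinetic reads before and after stimulation buffer. Rate constants are normalized to DMSO controls.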
KB-3-1 tox = KB-3-1 parental cell cytotoxicity. KB-3-1 viability, CellTiter-Glo ATP luminescence, 72 h. Potency, µM (top dose mostly 46.1 µM), usual class: cytotoxic. actives 1.4% (n = 400,000). AID 1347075; further: potency means the concentration at half of the fitted maximal effect; on the % scale 0 is the no-effect control and ±100 the full control effect; nearly all actives have a fitted effect of over 60% in size
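Cells are dispensed, compounds pinned in, plates held at 37 °C for 72 h, then CellTiter-Glo is added and luminescence read after 10 minutes. Cell line: parental KB-3-1 in phenol-red-free DMEM, 10% FBS.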
SW480 rereplic = induces DNA re-replication in SW480 colon adenocarcinoma cells. SW480 DNA re-replication, Hoechst DNA content imaging, 48 h. Potency, µM (top dose mostly 46.1 µM), inactives show at the highest dose re-replication activation, usual class: activators. actives 1.8% (n = 340,000). AID 624297; further: potency means the concentration at half of the fitted maximal effect; % of control where 0% means no effect; nearly all actives have a fitted effect of over 55% in size
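Hoechst fluorescence of nuclei (405 nm excitation, 500-530 nm emission) measured by plate-scanning imager after 48 hr compound exposure at 37 C; re-replication scored as increased number of nuclei with elevated intensity.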
KCNH2 3.1 block = blocks the human KCNH2 3.1 channel isoform; U2OS KCNH2 3.1, thallium flux FluxOr; hits give low values; activity change, % (tested at about 1.8 µM); actives 0.95% (n = 340,000); AID 720553;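 active means maximum activity change below -70%; inconclusive means maximum activity change from -70% to -50%; inactive means maximum activity change above -50%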;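 further: thallium influx rate constant from kinetic fluorescence after stimulation buffer; on the % scale 0 is the no-effect control and ±100 the full control effect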
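Thallium flux read-out: FluxOr dye with Red40 quencher in HBSS/HEPES, 45 min at RT. Rate constants from kinetic reads were normalized to positive and negative DMSO controls. Cells: U2OS virally expressing the 3.1 isoform.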
MCF10A rerep = induces DNA re-replication in MCF 10a normal breast cells; MCF 10A DNA re-replication, Hoechst nuclear intensity, 48 h; Potency, µM (doses to about 46.1 µM), for inactives: at the highest dose activity, positive = re-replication, actives largely listed as activators; actives 2.9% (n = 350,000); further: potency means the concentration at half of the fitted maximal effect; % of control where 0% means no effect; nearly all actives have a fitted effect of over 50% in size
KB-V1 cytotox = KB-V1 MDR subline cytotoxicity. KB-V1 MDR cells viability, CellTiter-Glo, 72 h. AID 1347076. Potency, µM (highest dose often 46.1 µM), most hits filed as cytotoxic. actives 3.4% (n = 400,000); further: potency means the concentration at half of the fitted maximal effect; on the % scale 0 is the no-effect control and ±100 the full control effect; nearly all actives have a fitted effect of over 60% in size
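Luminescent ATP read-out (CellTiter-Glo, 10 min) measures survival of drug-selected KB-V1 MDR cells after 72 h, 37 degrees C compound exposure. Medium: phenol-red-free DMEM, 10% FBS. Values from fitted concentration-response curves.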
* hit, by the source's call; i = inactive; ? = inconclusive; / = not tested or not shown. Unless noted, the call rests on the fitted dose curve; in most records, active means well fitted curve in the direction sought with a large enough effect; inconclusive means small, poorly fitted or top-dose-only effect, or another doubt; inactive means no such curve, though single readings can be large; an effect the other way counts as inactive or inconclusive.

SMILES | KCNH2 WT inh | KB-3-1 tox | SW480 rereplic | KCNH2 3.1 block | MCF10A rerep | KB-V1 cytotox
O=C(CCC1CCCN(C(=O)c2cc(F)ccc2F)C1)N1CCN(c2ccccn2)CC1 (centres undefined) | -4.5 | i | / | -5.3 | / | ?
Cc1c(Cc2ccccc2)c(=O)oc2c(CN(C)C)c(O)c(Cl)cc12 | -8.7 | ? | -5.7% | 4.2 | 18.4µM* | 9.2µM*
Cc1[nH]n(-c2ccccc2)c(=O)c1/C=N/NC(=O)c1ccccc1F | -18.1 | ? | 2.31µM* | 16.4 | ? | i
Cc1csc(NC(=O)CSc2nnc(-c3ccoc3C)n2C(C)c2ccccc2)n1 (centres undefined) | 2.9 | i | 14.6µM* | 0.6 | ? | i
COCCNCCCOc1ccc(C(C)(C)c2ccccc2)cc1 | -27.9 | i | 2.0% | -4.0 | 20.6µM* | ?
Cc1c(Cc2ccccc2)c(=O)oc2c(O)c(O)ccc12 | -16.0 | ? | ? | -10.2 | 20.6µM* | i
Cc1ccccc1NC(=O)c1cccc(C(F)(F)F)c1 | 8.8 | i | 0.6% | -3.0 | -0.6% | i
COCCCNCCCOc1ccc(C(C)(C)c2ccccc2)cc1 | 4.1 | i | ? | -2.7 | 15.1% | ?
Cc1nn(-c2nc3ccccc3[nH]2)c(=O)c2ccccc12 | -8.5 | 1.3µM* | 2.9% | 2.2 | 29.6% | 5.8µM*
CC(C)CCNC(=O)CCCOc1cc(=O)n(C)c2ccccc12 | 0.5 | i | -5.7% | -2.5 | ? | 13µM*
COc1ccc(CCN2C(=O)CS/C2=N\NC(=O)c2cccs2)cc1OC | 7.0 | i | -2.1% | -3.6 | 12.3% | i
COc1ccc(-c2cn[nH]c2-c2ccc(OCc3ccccc3F)cc2O)cc1OC | 0.3 | ? | ? | -7.0 | ? | 18.4µM*
CCCCOc1ccc(Br)cc1/C(C)=N/NC1=NCCN1 | -10.9 | 4.11µM* | ? | ? | 10.3µM* | 5.8µM*
COc1cc(O)oc1C=Nc1ccc(Cl)cc1 | -2.2 | i | -18.3% | -0.1 | 8.5% | i
CSc1nc(-c2ccco2)nn1C(=O)c1cccs1 | -8.1 | i | -0.7% | -16.3 | 12.2% | i
CC(=O)N1CCN(C(=O)c2cccc(S(=O)(=O)NCc3ccccc3)c2)CC1 | -15.3 | i | -2.3% | -5.9 | -1.5% | i
CCOC(=O)CC(NC(=O)N1CCC(CN2CCC(C)CC2)CC1)c1ccccc1 (centres undefined) | / | i | / | / | / | i
CN1CCN(CCOc2ccc(-c3ccccc3)cc2)CC1 | 29.3 | i | ? | -26.7 | ? | i
CCOC(=O)c1cc(-c2ccc(/C=N\n3cnnc3)o2)ccc1Cl | 5.3 | i | -1.1% | 4.5 | -5.7% | i
CN(C)CCNC(=O)c1sc2cccc(F)c2c1Cl | -3.5 | i | ? | -1.2 | 27.7% | i
O=C(Nc1cccc2ncccc12)c1ccc([N+](=O)[O-])o1 | -1.0 | i | 1.46µM* | -8.8 | 4.61µM* | ?
CCOC(=O)C1(Cc2cccc(Cl)c2)CCCN(C(=O)c2c(CC)noc2C)C1 (centres undefined) | -22.7 | i | -13.9% | -0.8 | 2.3% | ?
CN(C)CC(CCC(CN(C)C)C(=O)c1ccccc1)C(=O)c1ccccc1 (centres undefined) | 2.5 | 16.4µM* | ? | -7.3 | ? | 8.2µM*
CCCCn1cnc2c(SCc3ccc([N+](=O)[O-])cc3)nc(N)nc21 | 14.1 | i | -0.7% | -85.0* | 2.3% | i
Cc1c(NC(=O)Nc2cccc(Cl)c2)c(=O)n(-c2ccccc2)n1C | 13.5 | i | -4.1% | -3.9 | -24.6% | i
COc1ccc(CCNC(=O)c2cc3c(=O)n4cccc(C)c4nc3n(CCCN3CCOCC3)c2=N)cc1 | -11.1 | i | 2.59µM* | -3.9 | ? | i
CCCCC(CC)C(=O)N1CCN(C(=O)c2ccco2)CC1 (centres undefined) | -23.9 | i | 0.8% | 8.0 | -5.1% | i
CCOc1ccc(C(=O)COC(=O)Cc2n[nH]c(=O)c3ccccc23)cc1 | 4.3 | 4.11µM* | 2.59µM* | 20.8 | 1.64µM* | 4.61µM*
